PubChem BioAssay (NCATS)
Records with an inconclusive call do not appear. Entries that show only a call come without a potency. Active and inactive are the calls of the source. Calls come from the whole dose curve; as a rule, active = well fitted curve in the direction sought with a large enough effect; inconclusive = small, poorly fitted or top-dose-only effect, or another doubt; inactive = no such curve, though single readings can be large; an effect the other way counts as inactive or inconclusive.

How the values were obtained:
[1] = qHTS assay for measurement of the activity of small molecule inhibitors on Zika virus induced Caspase-3 activity in human astrocytoma cells (AID 1224859)
How it was run: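 A cell-based luminescent caspase-3/7 assay used SNB-19 cells infected with ZIKV (2 FFU/cell) for 6 h following 1 h compound pretreatment.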

[2] = qHTS assay to identify small molecule inhibitors of chordoma cells - UCH-1 (AID 1259355); note: nearly all actives have a fitted effect of over 55% in size
How it was run: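 Cells (800/well) were seeded and left overnight at 37 C, 5% CO2, then treated with drugs at 15 concentrations plus a combination mix of auranofin, camptothecin, doxorubicin, rubitecan and topotecan. Viability after 48hr was read by CellTiter-Glo luminescence.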

[3] = qHTS assay to identify small molecule inhibitors of chordoma cells - UCH-2 (AID 1259356); note: potency is the fitted concentration of half-maximal effect
[4] = qHTS of pediatric cancer cell lines to identify multiple opportunities for drug repurposing: Primary screen for TC32 cells (AID 1347089); note: nearly all actives have a fitted effect of over 60% in size
How it was run: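 qHTS, TC32, 48 h drug treatment, CellTiter-Glo luminescence as a proxy for metabolically active cells; primary top concentration 46 µM (MIPE 11-pt, NPC 8-pt); confirmatory 11-pt.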

[5] = qHTS of pediatric cancer cell lines to identify multiple opportunities for drug repurposing: Primary screen for DAOY cells (AID 1347090); note: nearly all actives have a fitted effect of over 55% in size; note: potency is the fitted concentration of half-maximal effect
How it was run: (§1)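 Viability measured as metabolically active cells via CellTiter-Glo luminescence following 48 hours of compound exposure, 11-point dilutions in confirmatory testing. 500-1,000 cells/well plated 5 hours before dosing; controls were DMSO and 2.3 µM bortezomib.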

[6] = qHTS of pediatric cancer cell lines to identify multiple opportunities for drug repurposing: Primary screen for SK-N-MC cells (AID 1347093); note: potency is the fitted concentration of half-maximal effect
How it was run: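 Metabolically active cells were quantified by ATP-dependent luminescence (CellTiter-Glo, 15 min at room temperature) following 48 h treatment. Cells had been plated at 500-1,000 per well and settled for 5 h beforehand.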

[7] = NS1 protein of Zika virus - qHTS assay to identify small molecule inhibitors in human HEK 293 cells (AID 1347053); note: series mostly up to about 46 µM; nearly all actives have a fitted effect of over 55% in size
How it was run: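 HEK 293 cells, seeded 20 h at 37 C, were pretreated with compound 1 h, then infected with ZIKV MR766 (MOI = 0.5) for 24 h. NS1 was read by TR-FRET with two anti-NS1 antibodies, normalized to uninfected and infected wells.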

[8] = qHTS of pediatric cancer cell lines to identify multiple opportunities for drug repurposing: Primary screen for SJ-GBM2 cells (AID 1347091); note: potency is the fitted concentration of half-maximal effect
How it was run: as §1

[9] = qHTS of pediatric cancer cell lines to identify multiple opportunities for drug repurposing: Primary screen for A673 cells (AID 1347092); note: nearly all actives have a fitted effect of over 45% in size; note: potency is the fitted concentration of half-maximal effect
How it was run: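 Luminescence from CellTiter-Glo, taken after 15 min at room temperature, served as the proxy for metabolically active cells following 48 h treatment. Both potency and efficacy were taken from curves fitted to the titration data.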

[10] = qHTS of pediatric cancer cell lines to identify multiple opportunities for drug repurposing: Primary screen for BT-37 cells (AID 1347094); note: potency is the fitted concentration of half-maximal effect
How it was run: (§2)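 Readout: CellTiter-Glo luminescence, 48 h treatment. Controls DMSO (neutral) and bortezomib 2.3 µM final (positive). Potency and efficacy taken from primary-screen concentration-response curves.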

[11] = qHTS of pediatric cancer cell lines to identify multiple opportunities for drug repurposing: Primary screen for NB-EBc1 cells (AID 1347095); note: potency is the fitted concentration of half-maximal effect
How it was run: as §2

[12] = P-glycoprotein substrates identified in KB-8-5-11 adenocarcinoma cell line, qHTS therapeutic library screen (AID 1346987); note: nearly all actives have a fitted effect of over 65% in size; note: potency is the fitted concentration of half-maximal effect
How it was run: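 Steps: plate 500 KB-8-5-11 cells/well in DMEM + 10% FCS (colchicine removed); pin compounds in dose-response; incubate 72 h, 37 degree C, 5% CO2; add CellTiter-Glo, 5 min; read luminescence.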

Row | Structure (SMILES) | outcome [1] | Potency [2] | Potency [3] | Potency [4] | Potency [5] | Potency [6] | Potency [7] | Potency [8] | Potency [9] | Potency [10] | Potency [11] | Potency [12]
1 | CN1CCN(CCC(=O)N2c3ccccc3Sc3ccc(C(F)(F)F)cc32)CC1 | inactive | inactive | inactive | inactive | inactive | 29.9 µM (active) | – | – | – | – | – | –
2 | OCCOCCN1CCN(C2=Nc3ccccc3Sc3ccccc32)CC1 | inactive | inactive | inactive | – | inactive | inactive | inactive | inactive | inactive | inactive | inactive | –
3 | O=C(N/N=C/c1ccc([N+](=O)[O-])o1)c1ccc(O)cc1 | inactive | inactive | inactive | – | – | – | inactive | inactive | – | – | – | –
4 | CCCCC(CC)COC(=O)/C=C/c1ccc(OC)cc1 (configuration not stated) | inactive | inactive | inactive | – | inactive | inactive | inactive | inactive | – | inactive | inactive | –
5 | COc1ccc(C(Cl)=C(c2ccc(OC)cc2)c2ccc(OC)cc2)cc1 | inactive | inactive | inactive | inactive | inactive | inactive | inactive | – | – | – | – | –
6 | CCN1CCCC(OC(=O)C(c2ccccc2)c2ccccc2)C1 (configuration not stated) | inactive | inactive | inactive | inactive | inactive | inactive | inactive | inactive | – | inactive | inactive | –
7 | CCN(CC)CCNc1ccc(CO)c2sc3ccccc3c(=O)c12 | inactive | inactive | 25.9 µM (active) | – | – | 21.1 µM (active) | – | – | – | 17.4 µM (active) | 7.5 µM (active) | –
8 | CCCCC(CC)COC(=O)c1ccc(N(C)C)cc1 (configuration not stated) | inactive | inactive | inactive | – | inactive | inactive | inactive | inactive | inactive | inactive | inactive | –
9 | C#C[C@]1(O)CC[C@H]2[C@@H]3CCc4cc(OC)ccc4[C@H]3CC[C@@]21C | inactive | inactive | inactive | inactive | inactive | inactive | inactive | – | inactive | inactive | inactive | –
10 | CCCN(CCc1cccs1)[C@H]1CCc2c(O)cccc2C1 | inactive | inactive | inactive | inactive | inactive | inactive | inactive | inactive | – | – | inactive | –
11 | O=C1[C@H](CC[C@H](O)c2ccc(F)cc2)[C@@H](c2ccc(O)cc2)N1c1ccc(F)cc1 | inactive | inactive | inactive | inactive | inactive | – | inactive | – | inactive | inactive | inactive | –
12 | Cl/C(=C\n1cncn1)c1ccc(Cl)cc1Cl | inactive | inactive | inactive | – | inactive | inactive | inactive | inactive | inactive | inactive | inactive | –
13 | CC(=O)O[C@]1(C(C)=O)CC[C@H]2[C@@H]3C=C(C)C4=CC(=O)CC[C@]4(C)[C@H]3CC[C@@]21C | inactive | inactive | inactive | – | inactive | inactive | inactive | inactive | inactive | inactive | inactive | –
14 | CCCCCCCCCCCCCCC[C@H](O)[C@@H](N)CO | inactive | inactive | inactive | – | inactive | inactive | inactive | inactive | inactive | inactive | inactive | –
15 | CC(O)Cn1cnc2c1c(=O)n(C)c(=O)n2C (configuration not stated) | inactive | inactive | inactive | inactive | inactive | inactive | inactive | inactive | – | inactive | inactive | –
16 | O=C(Nc1ccccc1)OCC(CN1CCCCC1)OC(=O)Nc1ccccc1 (configuration not stated) | inactive | inactive | inactive | inactive | inactive | inactive | inactive | – | – | – | inactive | –
17 | C/C=C/C=N/NC(=O)c1ccncc1 | – | inactive | inactive | inactive | inactive | inactive | inactive | inactive | – | inactive | inactive | inactive
18 | CC(=O)OCC(=O)[C@H]1CC[C@H]2[C@@H]3CCC4=CC(=O)CC[C@]4(C)[C@H]3CC[C@]12C | – | – | inactive | inactive | inactive | inactive | inactive | inactive | inactive | inactive | inactive | 7.31 µM (active)
19 | Nc1nc(N)c(-c2ccccc2)s1 | – | – | inactive | inactive | inactive | inactive | inactive | inactive | inactive | inactive | inactive | inactive
20 | Cc1c[nH]c2ccccc12 | – | inactive | inactive | inactive | inactive | – | inactive | inactive | inactive | inactive | – | inactive
21 | COc1ccc(C(=O)c2ccccc2O)c(O)c1 | – | inactive | inactive | inactive | inactive | inactive | inactive | inactive | inactive | inactive | inactive | –
22 | NC(=O)c1ccccc1O | – | inactive | inactive | inactive | inactive | inactive | inactive | inactive | inactive | inactive | inactive | –
23 | Cc1ccc2c(Br)cc(Br)c(O)c2n1 | – | inactive | inactive | – | 8.41 µM (active) | 11.9 µM (active) | inactive | 13.3 µM (active) | 2.66 µM (active) | 8.71 µM (active) | 2.99 µM (active) | –
24 | CCNC(=O)NCc1cccc(Cl)c1 | – | inactive | inactive | – | inactive | inactive | inactive | inactive | inactive | inactive | inactive | inactive
